# Assay results taken from PMC12431657, “Discovery and mechanistic insights of dibenzoylmethane as a broad spectrum inhibitor of coronavirus” (PLOS Pathogens, 2025).
# System: HCoV-229E
# Set-up: species or system Huh-7
# Details: 24 h, 10 µM; inhibitor
smiles,measurement,value
C=C1C(=O)O[C@@H]2[C@H]3O[C@]3(C)CC/C=C(\C)CC[C@@H]12 [Parthenolide],229E Inhibition rate,24.7
